These results are taken from ChEMBL document CHEMBL3988442, “University of Dundee, Small-Polar-MMV Screening Library” (2021).

Each structure is given as a SMILES string. Hit rate of the full screen: of about 38,000 compounds, about 1,200 (3.2%) showed an effect of 50% or more. The median lay at about -58%. Shown is part of a subset that was picked to be rich in strong results.

The assay relates to Plasmodium falciparum. Put plainly: Calibr Malaria Delayed Death Assay SOP. Type of assay: functional, organism-based. As to conditions: concentration 4.99e-06 (unit not given; other assays of the set use mol/L). On the set-up: scale not given: in the data most compounds retested in dose-response had high values.
As for `Cc1cc(CN2CCC(CNS(=O)(=O)c3ccccc3Cl)CC2)c(C)o1`, the “Percent Effect” value is listed as 52.45%.

For the compound `COc1cccc(CNC(=O)N2CCN(Cc3cc(C)on3)CC2)c1`, the “Percent Effect” value is -21.77%.

For `CCn1ccnc1CN(C)c1cc(C2CCCNC2)nc(C)n1` (stereo unspecified), the “Percent Effect” value is -40.5%.

Consider `CCOc1cccc(C(=O)N(CCC#N)Cc2ccccn2)c1`, for which the “Percent Effect” value is -89.54%.

Regarding `Cc1nc(NC2(CN3CCCCC3)CCCCC2)c2cnn(C)c2n1`, the “Percent Effect” value came out at 54.86%.

For `CCn1c(C)cc(C(=O)Nc2ccccc2CN(C)C(C)=O)c1C`, the “Percent Effect” value was -65.04%.

With `Clc1ccc(C2(CNC3=NCCN3)CCCC2)cc1.I`, the “Percent Effect” value was determined as 83.48%.

As to `Cc1nc(CN2CCc3cnc(C(C)C)nc3C2)oc1C`, the “Percent Effect” value is given as -83.71%.

As for `CC(=O)NCCC1CCCCN1S(=O)(=O)c1cccc(C#N)c1` (stereo unspecified), the “Percent Effect” value is -38.39%.

`Nc1nc(CN2CCCC(Cn3cncn3)C2)nc2ccccc12` (stereo unspecified): the “Percent Effect” value was -138.6%.

As to `Cc1cc(N2Cc3cnn(CCO)c3C2)nc(-c2ccccc2O)n1`, the “Percent Effect” value was -189%.

Consider `CC(C)(C)OC(=O)NC1CCCN(Cc2cccc(O)c2)C1` (stereo unspecified), for which the “Percent Effect” value was found to be 51.54%.

`Cc1c(C(=O)NCCC(C)C)nnn1-c1cccc2c1CCN(C)C2`: the “Percent Effect” value was -15.36%.

`CCc1c(C)sc2nc3n(CC(N)=O)nc(SC)n3c(=O)c12`: the “Percent Effect” value is on record as -38.8%.

As to `CN(C)CC1(O)CCCN(c2noc(-c3ccccc3)n2)CC1` (stereo unspecified), the “Percent Effect” value is recorded as -4.701%.

On to `CN(Cc1cccs1)c1cc(N2CCCC2CO)ncn1` (stereo unspecified), for which the “Percent Effect” value is reported as -120.2%.

In the case of `COc1cc(N2C[C@H](C(=O)N3CCCC3)[C@@H]3CCO[C@@H]3C2)ncn1`, the “Percent Effect” value worked out at -18.3%.

Consider `Cc1ccc(Cl)cc1NC(=O)Nc1c[nH]c(=O)[nH]c1=O`, for which the “Percent Effect” value is reported as -189.6%.

In the case of `Cn1cc(CN2CC[C@H]3O[C@H](C(=O)NC4CC4)CC[C@H]32)c2ccccc21.O=C(O)C(F)(F)F`, the “Percent Effect” value is 22.79%.

For the compound `O=C(C(c1ccccc1)S(=O)(=O)c1ccccc1)N1CCCCC1` (stereo unspecified), the “Percent Effect” value is recorded as -134.4%.

Turning to `Cc1cnccc1CN1CC[C@H](Oc2cccc(F)c2)[C@@](C)(O)C1`, the “Percent Effect” value stood at 79.24%.

As for `CNC(=O)C(C)S(=O)(=O)Cc1csc(-c2cccs2)n1` (stereo unspecified), the “Percent Effect” value is listed as -44.96%.

With `O=C(N[C@@H]1CCCNC1)C1(Oc2ccc(Cl)cc2)CCNCC1`, the “Percent Effect” value is given as -19.49%.

Take `CC/C=C(\C)CN1CCC(CNC(=O)c2ccc(=O)[nH]c2)CC1`: the “Percent Effect” value stood at -93.37%.

`Cc1cccnc1[C@H](C)Nc1nc(-c2cccnc2)nc2c1CNC2`: the “Percent Effect” value was 77.9%.

In the case of `CCc1cc(N2CCC(NCCc3ccccc3F)CC2)nc(C)n1`, the “Percent Effect” value is recorded as -10.81%.

Turning to `CN1CCN(C[C@@H]2OC[C@H]3CN(Cc4cccc(F)c4)CC[C@H]32)CC1.O=C(O)C(F)(F)F.O=C(O)C(F)(F)F.O=C(O)C(F)(F)F`, the “Percent Effect” value was 17.46%.

For `CC(c1ccc(F)cc1F)N1CCN(CCC(=O)O)CC1.Cl` (stereo unspecified), the “Percent Effect” value is on record as -12.88%.

Regarding `CCC1COCCN1C(=O)NCc1nccn1CCc1ccccc1` (stereo unspecified), the “Percent Effect” value is -72.5%.

As to `CCC(O)CN1CCN(C(=O)c2cccc3c2OCC(=O)N3)CC1` (stereo unspecified), the “Percent Effect” value is listed as -136.7%.

`COc1ccc(-n2nnnc2C(C)(C)Nc2ccc(C)cc2C)cc1`: the “Percent Effect” value came to -134.7%.
